Reference: PubChem BioAssay (NCATS)
Inconclusive results are not listed. Entries that show only a call come without a potency. The source made the active and inactive calls. Unless noted, the call rests on the fitted dose curve; in most records, active means well fitted curve in the direction sought with a large enough effect; inconclusive means small, poorly fitted or top-dose-only effect, or another doubt; inactive means no such curve, though single readings can be large; an effect the other way counts as inactive or inconclusive.

Each molecule was assayed against Ubiquitin carboxyl-terminal hydrolase 2 (Homo sapiens) (UniProt O75604) (assay: qHTS Validation Assay for Inhibitors of Ubiquitin-specific Protease USP2a Using CHOP2 as the Reporter (AID 463106)). Details: USP2a cleavage of CHOP2 reporter, enzymatic; series mostly up to 38.3 µM.
Procedure, shortened: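 USP2 core (10nM final) was preincubated with compound for 30min at RT in 20mM Tris-HCl pH 8.0, 2mM CaCl2, 2mM beta-mercaptoethanol, 0.05% CHAPS. Ub-CHOP2 and reporter substrate (25nM each) were added, and fluorescence (Ex 485/Em 531nm) was read after 60min.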

Chain of Ubiquitin carboxyl-terminal hydrolase 2 (Homo sapiens) (O75604 whole entry, looked up): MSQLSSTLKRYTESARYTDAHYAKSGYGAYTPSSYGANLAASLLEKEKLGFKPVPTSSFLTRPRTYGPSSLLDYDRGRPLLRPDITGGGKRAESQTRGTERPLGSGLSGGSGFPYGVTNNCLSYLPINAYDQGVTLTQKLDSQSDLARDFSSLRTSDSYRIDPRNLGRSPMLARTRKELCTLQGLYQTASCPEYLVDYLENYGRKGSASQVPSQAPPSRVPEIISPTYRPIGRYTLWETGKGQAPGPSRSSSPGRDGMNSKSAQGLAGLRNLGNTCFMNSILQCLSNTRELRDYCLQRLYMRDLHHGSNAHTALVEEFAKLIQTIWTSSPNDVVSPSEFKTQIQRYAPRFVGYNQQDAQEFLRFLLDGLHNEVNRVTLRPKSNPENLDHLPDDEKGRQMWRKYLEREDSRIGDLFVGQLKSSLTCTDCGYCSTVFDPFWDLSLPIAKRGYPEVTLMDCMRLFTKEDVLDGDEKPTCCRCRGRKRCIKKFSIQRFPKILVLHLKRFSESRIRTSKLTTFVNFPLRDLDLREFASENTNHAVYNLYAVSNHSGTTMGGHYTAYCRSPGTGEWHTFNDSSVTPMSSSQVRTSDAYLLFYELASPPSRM

Which Potency does the source give for `Cc1cn([C@H]2C=C[C@@H](CO)O2)c(=O)[nH]c1=O` here?
Its Potency is “inactive”.

Which Potency does the source give for `Cn1c(=O)c2c(ncn2C)n(C)c1=O` here?
The Potency was “inactive”.

With `CC12CC3CC(C)(C1)CC(N)(C3)C2` as the molecule, how does the Potency read?
The Potency was “inactive”.

`CC(CCc1ccc(O)cc1)NCCc1ccc(O)c(O)c1` (stereo not drawn) was tested. Which Potency did it give?
Its Potency is “inactive”.

`CCCCc1oc2ccccc2c1C(=O)c1cc(I)c(OCCN(CC)CC)c(I)c1` was tested. Which Potency did it give?
Its Potency is “inactive”.

With `CC1COc2c(N3CCN(C)CC3)c(F)cc3c(=O)c(C(=O)O)cn1c23` (stereo not drawn) as the molecule, how does the Potency read?
Its Potency is “inactive”.

For `CCOC(=O)c1ncn2c1CN(C)C(=O)c1cc(F)ccc1-2`, which Potency is on record?
Its Potency is “inactive”.

Which Potency does the source give for `CCC1(c2ccccc2)C(=O)NCNC1=O` here?
The Potency was “inactive”.

With `NS(=O)(=O)c1cc2c(cc1Cl)NCNS2(=O)=O` as the molecule, how does the Potency read?
The Potency was “inactive”.

How did the Potency turn out when `CN1CCN2c3ccccc3Cc3ccccc3C2C1` (stereo not drawn) was run?
The Potency was “inactive”.

Which Potency does the source give for `NC(CO)C(=O)NNCc1ccc(O)c(O)c1O` (stereo not drawn) here?
Its Potency is “inactive”.

For `C[C@H]1c2cccc(O)c2C(O)=C2C(=O)[C@]3(O)C(O)=C(C(N)=O)C(=O)[C@@H](N(C)C)[C@@H]3[C@@H](O)[C@@H]21`, which Potency is on record?
Its Potency is “inactive”.

`CC(C)C(=O)Nc1ccc([N+](=O)[O-])c(C(F)(F)F)c1` was tested. Which Potency did it give?
The Potency was “inactive”.

How did the Potency turn out when `CCC1(C)CC(=O)NC1=O` (stereo not drawn) was run?
Its Potency is “inactive”.

Which Potency does the source give for `NCCCCCC(=O)O` here?
The Potency was “inactive”.

Which Potency does the source give for `CN1CCC(=C2c3ccccc3CC(=O)c3sccc32)CC1` here?
Its Potency is “inactive”.

How did the Potency turn out when `C[C@](N)(Cc1ccc(O)c(O)c1)C(=O)O` was run?
Its Potency is “inactive”.

With `Clc1ccccc1C(c1ccccc1)(c1ccccc1)n1ccnc1` as the molecule, how does the Potency read?
The Potency was “inactive”.

How did the Potency turn out when `NC(=O)OCC(COC(N)=O)c1ccccc1` was run?
The Potency was “inactive”.

`CC(COc1ccccc1)N(CCCl)Cc1ccccc1` (stereo not drawn) was tested. Which Potency did it give?
Its Potency is “inactive”.

How did the Potency turn out when `Nc1nnc(-c2cccc(Cl)c2Cl)c(N)n1` was run?
Its Potency is “inactive”.

`NC12CC3CC(CC(C3)C1)C2` was tested. Which Potency did it give?
Its Potency is “inactive”.

Which Potency does the source give for `COc1ccc2[nH]cc(CCNC(C)=O)c2c1` here?
The Potency was “inactive”.

`Nc1nc2c(ncn2COC(CO)CO)c(=O)[nH]1` was tested. Which Potency did it give?
Its Potency is “inactive”.

Which Potency does the source give for `Cc1ccccc1N1C(=O)c2cc(S(N)(=O)=O)c(Cl)cc2NC1C` (stereo not drawn) here?
The Potency was “inactive”.

For `CN(C)c1nc(N(C)C)nc(N(C)C)n1`, which Potency is on record?
The Potency was “inactive”.

How did the Potency turn out when `CCOC(=O)C(C)(C)Oc1ccc(Cl)cc1` was run?
Its Potency is “inactive”.

For `CCc1cccc2c3c([nH]c12)C(CC)(CC(=O)O)OCC3` (stereo not drawn), which Potency is on record?
The Potency was “inactive”.

`Cc1cc(C(C)(C)C)c(O)c(C)c1CC1=NCCN1` was tested. Which Potency did it give?
The Potency was “inactive”.

Which Potency does the source give for `CC(C)(Oc1ccc(C2CC2(Cl)Cl)cc1)C(=O)O` (stereo not drawn) here?
The Potency was “inactive”.

Which Potency does the source give for `COc1ccc2c(c1)c(CC(=O)O)c(C)n2C(=O)c1ccc(Cl)cc1` here?
Its Potency is “inactive”.

The molecules below were run against DNA polymerase III PolC-type (Bacillus subtilis (strain 168)) (UniProt P13267) (assay: qHTS Validation Assay for the Inhibitors of DNA Replication in Gram-Positive Bacteria (AID 485295;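 further: reconstituted holoenzyme with PolC plus beta clamp SSB and primase; PicoGreen fluorescence of double-stranded DNA made on primed circular M13 template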)). Details: Gram-positive bacterial DNA replication assay; series mostly up to 57.1 µM.
Procedure, shortened: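 First, compound is mixed with the reconstituted replication complex and held at room temperature. Next, circular single-stranded M13Gori with nucleotides starts synthesis. Finally, PicoGreen in EDTA halts the reaction and stains double-stranded product for fluorescence reading.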

Chain of DNA polymerase III PolC-type (Bacillus subtilis (strain 168)) (P13267 whole entry, looked up): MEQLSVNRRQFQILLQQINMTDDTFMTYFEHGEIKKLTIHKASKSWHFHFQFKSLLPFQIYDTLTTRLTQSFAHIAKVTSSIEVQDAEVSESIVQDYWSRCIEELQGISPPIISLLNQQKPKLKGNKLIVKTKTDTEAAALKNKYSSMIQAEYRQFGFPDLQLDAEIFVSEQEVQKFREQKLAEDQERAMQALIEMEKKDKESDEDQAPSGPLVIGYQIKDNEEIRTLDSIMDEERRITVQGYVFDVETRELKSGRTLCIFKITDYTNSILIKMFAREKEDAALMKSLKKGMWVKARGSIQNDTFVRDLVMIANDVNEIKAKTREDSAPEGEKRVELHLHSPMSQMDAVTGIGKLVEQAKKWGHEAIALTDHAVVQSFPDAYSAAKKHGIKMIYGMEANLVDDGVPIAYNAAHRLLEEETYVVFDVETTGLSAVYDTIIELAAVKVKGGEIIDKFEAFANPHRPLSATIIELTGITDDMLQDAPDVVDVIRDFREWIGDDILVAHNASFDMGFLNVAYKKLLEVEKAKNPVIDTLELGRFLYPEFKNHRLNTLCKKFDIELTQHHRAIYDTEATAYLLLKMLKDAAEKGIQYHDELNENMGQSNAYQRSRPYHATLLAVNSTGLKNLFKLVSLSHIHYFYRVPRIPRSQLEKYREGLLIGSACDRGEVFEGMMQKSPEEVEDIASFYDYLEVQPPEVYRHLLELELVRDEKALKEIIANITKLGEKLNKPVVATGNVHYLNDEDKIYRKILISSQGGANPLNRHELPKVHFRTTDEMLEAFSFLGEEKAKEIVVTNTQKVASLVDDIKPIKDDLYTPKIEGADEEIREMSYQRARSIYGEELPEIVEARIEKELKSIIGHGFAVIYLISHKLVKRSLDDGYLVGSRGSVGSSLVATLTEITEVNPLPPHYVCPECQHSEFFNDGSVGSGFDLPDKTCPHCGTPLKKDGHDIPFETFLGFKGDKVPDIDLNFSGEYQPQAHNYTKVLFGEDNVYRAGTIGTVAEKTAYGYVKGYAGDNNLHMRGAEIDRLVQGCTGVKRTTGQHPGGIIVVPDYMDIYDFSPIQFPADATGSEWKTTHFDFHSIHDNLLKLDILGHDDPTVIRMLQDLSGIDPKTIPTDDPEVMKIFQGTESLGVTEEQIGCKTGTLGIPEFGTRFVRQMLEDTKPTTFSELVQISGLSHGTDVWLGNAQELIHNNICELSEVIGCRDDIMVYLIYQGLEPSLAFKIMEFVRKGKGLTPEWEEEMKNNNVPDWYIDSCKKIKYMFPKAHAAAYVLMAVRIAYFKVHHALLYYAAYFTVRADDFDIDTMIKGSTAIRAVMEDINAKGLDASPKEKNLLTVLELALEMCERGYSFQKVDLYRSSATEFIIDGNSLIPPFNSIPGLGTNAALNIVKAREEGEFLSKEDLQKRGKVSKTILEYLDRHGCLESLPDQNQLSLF

Which Potency does the source give for `Cc1cn([C@H]2C=C[C@@H](CO)O2)c(=O)[nH]c1=O` here?
Its Potency is “inactive”.

Which Potency does the source give for `Cn1c(=O)c2c(ncn2C)n(C)c1=O` here?
The Potency was “inactive”.

With `CC12CC3CC(C)(C1)CC(N)(C3)C2` as the molecule, how does the Potency read?
The Potency was “inactive”.

Which Potency does the source give for `CC(CCc1ccc(O)cc1)NCCc1ccc(O)c(O)c1` (stereo not drawn) here?
Its Potency is “inactive”.

For `CCCCc1oc2ccccc2c1C(=O)c1cc(I)c(OCCN(CC)CC)c(I)c1`, which Potency is on record?
Its Potency is “inactive”.

Which Potency does the source give for `CC1COc2c(N3CCN(C)CC3)c(F)cc3c(=O)c(C(=O)O)cn1c23` (stereo not drawn) here?
Its Potency is “inactive”.

`CCOC(=O)c1ncn2c1CN(C)C(=O)c1cc(F)ccc1-2` was tested. Which Potency did it give?
Its Potency is “inactive”.

Which Potency does the source give for `CCC1(c2ccccc2)C(=O)NCNC1=O` here?
Its Potency is “inactive”.

For `NS(=O)(=O)c1cc2c(cc1Cl)NCNS2(=O)=O`, which Potency is on record?
The Potency was “inactive”.

With `CN1CCN2c3ccccc3Cc3ccccc3C2C1` (stereo not drawn) as the molecule, how does the Potency read?
Its Potency is “inactive”.

For `NC(CO)C(=O)NNCc1ccc(O)c(O)c1O` (stereo not drawn), which Potency is on record?
The Potency was “inactive”.

With `C[C@H]1c2cccc(O)c2C(O)=C2C(=O)[C@]3(O)C(O)=C(C(N)=O)C(=O)[C@@H](N(C)C)[C@@H]3[C@@H](O)[C@@H]21` as the molecule, how does the Potency read?
Its Potency is “inactive”.

How did the Potency turn out when `CC(C)C(=O)Nc1ccc([N+](=O)[O-])c(C(F)(F)F)c1` was run?
Its Potency is “inactive”.

`CCC1(C)CC(=O)NC1=O` (stereo not drawn) was tested. Which Potency did it give?
The Potency was “inactive”.

For `NCCCCCC(=O)O`, which Potency is on record?
Its Potency is “inactive”.

For `CN1CCC(=C2c3ccccc3CC(=O)c3sccc32)CC1`, which Potency is on record?
The Potency was “inactive”.

For `C[C@](N)(Cc1ccc(O)c(O)c1)C(=O)O`, which Potency is on record?
Its Potency is “inactive”.

`Clc1ccccc1C(c1ccccc1)(c1ccccc1)n1ccnc1` was tested. Which Potency did it give?
The Potency was “inactive”.

For `NC(=O)OCC(COC(N)=O)c1ccccc1`, which Potency is on record?
Its Potency is “inactive”.

For `CC(COc1ccccc1)N(CCCl)Cc1ccccc1` (stereo not drawn), which Potency is on record?
The Potency was “inactive”.

Which Potency does the source give for `Nc1nnc(-c2cccc(Cl)c2Cl)c(N)n1` here?
The Potency was “inactive”.

For `NC12CC3CC(CC(C3)C1)C2`, which Potency is on record?
The Potency was “inactive”.

`COc1ccc2[nH]cc(CCNC(C)=O)c2c1` was tested. Which Potency did it give?
The Potency was “inactive”.

With `Nc1nc2c(ncn2COC(CO)CO)c(=O)[nH]1` as the molecule, how does the Potency read?
Its Potency is “inactive”.

For `Cc1ccccc1N1C(=O)c2cc(S(N)(=O)=O)c(Cl)cc2NC1C` (stereo not drawn), which Potency is on record?
The Potency was “inactive”.

How did the Potency turn out when `CN(C)c1nc(N(C)C)nc(N(C)C)n1` was run?
The Potency was “inactive”.

How did the Potency turn out when `CCOC(=O)C(C)(C)Oc1ccc(Cl)cc1` was run?
The Potency was “inactive”.

How did the Potency turn out when `CCc1cccc2c3c([nH]c12)C(CC)(CC(=O)O)OCC3` (stereo not drawn) was run?
Its Potency is “inactive”.

Which Potency does the source give for `Cc1cc(C(C)(C)C)c(O)c(C)c1CC1=NCCN1` here?
The Potency was “inactive”.

Which Potency does the source give for `CC(C)(Oc1ccc(C2CC2(Cl)Cl)cc1)C(=O)O` (stereo not drawn) here?
Its Potency is “inactive”.

For `COc1ccc2c(c1)c(CC(=O)O)c(C)n2C(=O)c1ccc(Cl)cc1`, which Potency is on record?
Its Potency is “inactive”.

Each molecule was assayed against Tumor susceptibility gene 101 protein (Homo sapiens) (UniProt Q99816) (assay: qHTS Validation Assay for Iinhibitors of HIV-1 Budding by Blocking the Interaction of PTAP/TSG101 (AID 485342; calls by dose curve)). Details: TSG101-PTAP binding, fluorescence polarization, 4-point titration; series mostly up to 115 µM.
Procedure, shortened: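 Binding of a FITC-tagged PTAP-motif peptide (50 nM) to the Tsg101 binding domain (10 uM) is monitored by fluorescence polarization. Compounds are pin-delivered before peptide addition, and incubation runs 20 min at room temperature.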

Chain of Tumor susceptibility gene 101 protein (Homo sapiens) (Q99816 whole entry, looked up, the tested form may be a part): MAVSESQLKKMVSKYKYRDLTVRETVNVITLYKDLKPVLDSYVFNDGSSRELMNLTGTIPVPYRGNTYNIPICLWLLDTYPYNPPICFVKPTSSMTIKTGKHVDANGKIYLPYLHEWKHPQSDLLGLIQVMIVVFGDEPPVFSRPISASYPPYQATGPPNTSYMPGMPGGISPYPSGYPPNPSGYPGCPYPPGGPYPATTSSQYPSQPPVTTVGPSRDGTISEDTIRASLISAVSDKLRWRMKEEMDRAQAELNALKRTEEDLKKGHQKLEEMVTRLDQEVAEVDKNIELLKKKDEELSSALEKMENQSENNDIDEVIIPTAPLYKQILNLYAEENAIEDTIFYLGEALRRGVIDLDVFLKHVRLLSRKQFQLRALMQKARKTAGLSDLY

`Cc1cn([C@H]2C=C[C@@H](CO)O2)c(=O)[nH]c1=O` was tested. Which outcome did it give?
Its outcome is “inactive”.

Which outcome does the source give for `Cn1c(=O)c2c(ncn2C)n(C)c1=O` here?
Its outcome is “inactive”.

For `CC12CC3CC(C)(C1)CC(N)(C3)C2`, which outcome is on record?
Its outcome is “inactive”.

With `CC(CCc1ccc(O)cc1)NCCc1ccc(O)c(O)c1` (stereo not drawn) as the molecule, how does the outcome read?
The outcome was “inactive”.

Which outcome does the source give for `CCCCc1oc2ccccc2c1C(=O)c1cc(I)c(OCCN(CC)CC)c(I)c1` here?
Its outcome is “inactive”.

`CC1COc2c(N3CCN(C)CC3)c(F)cc3c(=O)c(C(=O)O)cn1c23` (stereo not drawn) was tested. Which outcome did it give?
Its outcome is “inactive”.

Which outcome does the source give for `CCOC(=O)c1ncn2c1CN(C)C(=O)c1cc(F)ccc1-2` here?
The outcome was “inactive”.

With `CCC1(c2ccccc2)C(=O)NCNC1=O` as the molecule, how does the outcome read?
The outcome was “inactive”.

For `NS(=O)(=O)c1cc2c(cc1Cl)NCNS2(=O)=O`, which outcome is on record?
Its outcome is “inactive”.

With `CN1CCN2c3ccccc3Cc3ccccc3C2C1` (stereo not drawn) as the molecule, how does the outcome read?
The outcome was “inactive”.

`NC(CO)C(=O)NNCc1ccc(O)c(O)c1O` (stereo not drawn) was tested. Which outcome did it give?
The outcome was “inactive”.

How did the outcome turn out when `C[C@H]1c2cccc(O)c2C(O)=C2C(=O)[C@]3(O)C(O)=C(C(N)=O)C(=O)[C@@H](N(C)C)[C@@H]3[C@@H](O)[C@@H]21` was run?
Its outcome is “inactive”.

With `CC(C)C(=O)Nc1ccc([N+](=O)[O-])c(C(F)(F)F)c1` as the molecule, how does the outcome read?
The outcome was “inactive”.

How did the outcome turn out when `CCC1(C)CC(=O)NC1=O` (stereo not drawn) was run?
Its outcome is “inactive”.

With `NCCCCCC(=O)O` as the molecule, how does the outcome read?
The outcome was “inactive”.

For `CN1CCC(=C2c3ccccc3CC(=O)c3sccc32)CC1`, which outcome is on record?
Its outcome is “inactive”.

`C[C@](N)(Cc1ccc(O)c(O)c1)C(=O)O` was tested. Which outcome did it give?
The outcome was “inactive”.

`Clc1ccccc1C(c1ccccc1)(c1ccccc1)n1ccnc1` was tested. Which outcome did it give?
The outcome was “inactive”.

`NC(=O)OCC(COC(N)=O)c1ccccc1` was tested. Which outcome did it give?
Its outcome is “inactive”.

For `CC(COc1ccccc1)N(CCCl)Cc1ccccc1` (stereo not drawn), which outcome is on record?
Its outcome is “inactive”.

`Nc1nnc(-c2cccc(Cl)c2Cl)c(N)n1` was tested. Which outcome did it give?
The outcome was “inactive”.

With `NC12CC3CC(CC(C3)C1)C2` as the molecule, how does the outcome read?
The outcome was “inactive”.

With `COc1ccc2[nH]cc(CCNC(C)=O)c2c1` as the molecule, how does the outcome read?
The outcome was “inactive”.

For `Nc1nc2c(ncn2COC(CO)CO)c(=O)[nH]1`, which outcome is on record?
The outcome was “inactive”.

With `Cc1ccccc1N1C(=O)c2cc(S(N)(=O)=O)c(Cl)cc2NC1C` (stereo not drawn) as the molecule, how does the outcome read?
Its outcome is “inactive”.

With `CN(C)c1nc(N(C)C)nc(N(C)C)n1` as the molecule, how does the outcome read?
The outcome was “inactive”.

Which outcome does the source give for `CCOC(=O)C(C)(C)Oc1ccc(Cl)cc1` here?
The outcome was “inactive”.

How did the outcome turn out when `CCc1cccc2c3c([nH]c12)C(CC)(CC(=O)O)OCC3` (stereo not drawn) was run?
The outcome was “inactive”.

How did the outcome turn out when `Cc1cc(C(C)(C)C)c(O)c(C)c1CC1=NCCN1` was run?
The outcome was “inactive”.

`CC(C)(Oc1ccc(C2CC2(Cl)Cl)cc1)C(=O)O` (stereo not drawn) was tested. Which outcome did it give?
The outcome was “inactive”.

Which outcome does the source give for `COc1ccc2c(c1)c(CC(=O)O)c(C)n2C(=O)c1ccc(Cl)cc1` here?
The outcome was “inactive”.
